# From the supplement of paper PMC8728848
# About 410 targets per protein were measured; listed, in parts, are those with the strongest signals and a random draw of the rest.
# B1: Gal 8 (Mus musculus), Q9JL15 (protein)
# chain: MGGSHHHHHHGMASMLSLNNLQNIIYNPIIPYVGTITEQLKPGSLIVIRGHVPKDSERFQVDFQLGNSLKPRADVAFHFNPHFKRSSCIVCNTLTQEKWGWEEITYDMPFRKEKSFEIVFMVLKNKFQVAVNGRHVLLYAHRISPEQIDTVGIYGKVNIHSIGFRFSSASALPHTLGDLQSMETSALGLTQINRENIQKPGKLQLSLPFEARLNASMGPGRTVVIKGEVNTNARSFNVDLVAGKTRDIALHLNPHLNVKAFVRNSFLQDAWGEEERNITCFPFSSGMYFEMIIYCDVREFKVAINGVHSLEYKHRFKDLSSIDTLSVDGDIRLLDVRSW
# Key:
# Assay in all cases: glycan array binding signal (z-score within array); higher = stronger binding
# Settings in all cases: glycan notation: IUPAC condensed, linker removed; mutation: R82H, R255H
# [1] = biological target: Fuc(a1-2)Gal(b1-3)GlcNAc(b1-3)[Gal(b1-4)GlcNAc(b1-6)]Gal(b1-4)Glc
# Summary of the method: (§1)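 Glycan array data came from 3228 arrays in the Consortium for Functional Glycomics database, and only arrays with an available protein sequence were kept. Glycan names were put into IUPAC-condensed notation, and columns mapping to the same glycan were averaged. The binding signal is a within-array Z-score, averaged across arrays of one protein sequence run at different concentrations or buffers and across linkers. A negative Z-score can be read as non-binding.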
# [2] = biological target: Fuc(a1-2)Gal(b1-3)[Fuc(a1-4)]GlcNAc(b1-2)Man(a1-3)[Fuc(a1-2)Gal(b1-3)[Fuc(a1-4)]GlcNAc(b1-2)Man(a1-3)]Man(b1-4)GlcNAc(b1-4)GlcNAc
# Summary of the method: as §1
# [3] = biological target: Fuc(a1-2)[Gal(a1-3)]Gal(b1-3)GlcNAc(b1-2)Man(a1-3)[Fuc(a1-2)[Gal(a1-3)]Gal(b1-3)GlcNAc(b1-2)Man(a1-6)]Man(b1-4)GlcNAc(b1-4)GlcNAc
# Summary of the method: as §1
# [4] = biological target: Fuc(a1-2)[Gal(a1-3)]Gal(b1-4)GlcNAc(b1-6)GalNAc
# Summary of the method: as §1
# [5] = biological target: Fuc(a1-2)[GalNAc(a1-3)]Gal
# Summary of the method: as §1
# [6] = biological target: Fuc(a1-2)[GalNAc(a1-3)]Gal(b1-3)GalNAc(b1-3)Gal(a1-4)Gal(b1-4)Glc
# Summary of the method: as §1
# [7] = biological target: Fuc(a1-2)[GalNAc(a1-3)]Gal(b1-3)GlcNAc(b1-2)Man(a1-3)[Fuc(a1-2)[GalNAc(a1-3)]Gal(b1-3)GlcNAc(b1-2)Man(a1-6)]Man(b1-4)GlcNAc(b1-4)GlcNAc
# Summary of the method: as §1
# [8] = biological target: Fuc(a1-2)[GalNAc(a1-3)]Gal(b1-4)GlcNAc(b1-2)Man(a1-3)[Fuc(a1-2)[GalNAc(a1-3)]Gal(b1-4)GlcNAc(b1-2)Man(a1-6)]Man(b1-4)GlcNAc(b1-4)GlcNAc
# Summary of the method: as §1
# [9] = biological target: Fuc(a1-2)[GalNAc(a1-3)]Gal(b1-4)GlcNAc(b1-3)Gal(b1-4)GlcNAc
# Summary of the method: as §1
# [10] = biological target: Fuc(a1-2)[GalNAc(a1-3)]Gal(b1-4)GlcNAc(b1-3)[Fuc(a1-2)[GalNAc(a1-3)]Gal(b1-4)GlcNAc(b1-6)]GalNAc
# Summary of the method: as §1
# [11] = biological target: Fuc(a1-3)[Gal(b1-4)]GlcNAc(b1-6)GalNAc
# Summary of the method: as §1
# [12] = biological target: Fuc(a1-3)[Gal3S(b1-4)]Glc
# Summary of the method: as §1
# Fuc(a1-4)GlcNAc = biological target: Fuc(a1-4)GlcNAc
# Summary of the method: as §1
# [13] = biological target: Gal(a1-3)Gal(b1-3)GlcNAc(b1-2)Man
# Summary of the method: as §1
# [14] = biological target: Gal(a1-3)[Gal(a1-4)]Gal(b1-4)GlcNAc
# Summary of the method: as §1
# Gal(a1-4)Gal(b1-4)Glc = biological target: Gal(a1-4)Gal(b1-4)Glc
# Summary of the method: as §1
# Gal(b1-2)Gal = biological target: Gal(b1-2)Gal
# Summary of the method: as §1
# Gal(b1-3)GalNAc = biological target: Gal(b1-3)GalNAc
# Summary of the method: as §1
# [15] = biological target: Gal(b1-3)GalNAc(b1-3)Gal(a1-4)Gal(b1-4)Glc
# Summary of the method: as §1
# [16] = biological target: Gal(b1-3)GalNAc(b1-4)Gal(b1-4)Glc
# Summary of the method: as §1
# [17] = biological target: Gal(b1-3)GlcNAc(a1-3)Gal(b1-4)GlcNAc
# Summary of the method: as §1
# [18] = biological target: Gal(b1-3)GlcNAc(b1-3)Gal(b1-4)Glc
# Summary of the method: as §1
# [19] = biological target: Gal(b1-3)GlcNAc(b1-6)GalNAc
# Summary of the method: as §1
# [20] = biological target: Gal(b1-3)[Fuc(a1-4)]GlcNAc(b1-6)GalNAc
# Summary of the method: as §1
# Gal(b1-4)GlcNAc(b1-2)Man = biological target: Gal(b1-4)GlcNAc(b1-2)Man
# Summary of the method: as §1
# [21] = biological target: Gal(b1-4)GlcNAc(b1-3)Gal(b1-4)GlcNAc(b1-2)Man(a1-3)[Gal(b1-4)GlcNAc(b1-3)Gal(b1-4)GlcNAc(b1-2)Man(a1-6)]Man(b1-4)GlcNAc(b1-4)GlcNAc
# Summary of the method: as §1
# [22] = biological target: Gal(b1-4)GlcNAc(b1-3)Gal(b1-4)GlcNAc(b1-3)Gal(b1-4)GlcNAc(b1-3)Gal(b1-4)GlcNAc(b1-3)Gal(b1-4)GlcNAc(b1-2)[Gal(b1-4)GlcNAc(b1-3)Gal(b1-4)GlcNAc(b1-3)Gal(b1-4)GlcNAc(b1-3)Gal(b1-4)GlcNAc(b1-3)Gal(b1-4)GlcNAc(b1-6)]Man(a1-6)[Gal(b1-4)GlcNAc(b1-3)Gal(b1-4)GlcNAc(b1-3)Gal(b1-4)GlcNAc(b1-3)Gal(b1-4)GlcNAc(b1-3)Gal(b1-4)GlcNAc(b1-2)Man(a1-3)]Man(b1-4)GlcNAc(b1-4)[Fuc(a1-6)]GlcNAc
# Summary of the method: as §1
# [23] = biological target: Gal(b1-4)GlcNAc(b1-3)Gal(b1-4)GlcNAc(b1-3)Gal(b1-4)GlcNAc(b1-3)Gal(b1-4)GlcNAc(b1-3)Gal(b1-4)GlcNAc(b1-3)Gal(b1-4)GlcNAc(b1-2)Man(a1-3)[Gal(b1-4)GlcNAc(b1-3)Gal(b1-4)GlcNAc(b1-3)Gal(b1-4)GlcNAc(b1-3)Gal(b1-4)GlcNAc(b1-3)Gal(b1-4)GlcNAc(b1-3)Gal(b1-4)GlcNAc(b1-2)Man(a1-6)]Man(b1-4)GlcNAc(b1-4)GlcNAc
# Summary of the method: as §1
binder,measurement,setting,value
B1,glycan array binding signal (z-score),[1],1.15
same,glycan array binding signal (z-score),[2],-0.083
same,glycan array binding signal (z-score),[3],4.77
same,glycan array binding signal (z-score),[4],-0.168
same,glycan array binding signal (z-score),[5],-0.248
same,glycan array binding signal (z-score),[6],-0.253
same,glycan array binding signal (z-score),[7],7.3
same,glycan array binding signal (z-score),[8],6.58
same,glycan array binding signal (z-score),[9],-0.08
same,glycan array binding signal (z-score),[10],0.117
same,glycan array binding signal (z-score),[11],-0.212
same,glycan array binding signal (z-score),[12],-0.192
same,glycan array binding signal (z-score),Fuc(a1-4)GlcNAc,0.01
same,glycan array binding signal (z-score),[13],-0.263
same,glycan array binding signal (z-score),[14],-0.236
same,glycan array binding signal (z-score),Gal(a1-4)Gal(b1-4)Glc,-0.18
same,glycan array binding signal (z-score),Gal(b1-2)Gal,-0.193
same,glycan array binding signal (z-score),Gal(b1-3)GalNAc,-0.251
same,glycan array binding signal (z-score),[15],-0.235
same,glycan array binding signal (z-score),[16],-0.226
same,glycan array binding signal (z-score),[17],-0.269
same,glycan array binding signal (z-score),[18],-0.263
same,glycan array binding signal (z-score),[19],-0.274
same,glycan array binding signal (z-score),[20],-0.243
same,glycan array binding signal (z-score),Gal(b1-4)GlcNAc(b1-2)Man,-0.197
same,glycan array binding signal (z-score),[21],0.454
same,glycan array binding signal (z-score),[22],6
same,glycan array binding signal (z-score),[23],7.05
